Growth inhibition data for 37 compounds are collected here from PubChem BioAssay (NCI).

Assay [1] in a line: NCI Yeast Anticancer Drug Screen. Data for the rad50 strain (AID 155).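 Note: 0% = growth of vehicle-only cultures of the same strain.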 Particulars: S. cerevisiae rad50 strain growth inhibition; at 50.0 µM; active compounds read high. The method in brief: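 Compounds were tested on a yeast strain with an engineered DNA damage repair alteration; the reported value is growth inhibition normalised to vehicle treatment.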
A short description of assay [2]: NCI Yeast Anticancer Drug Screen. Data for the mec2-1 strain (AID 157). The following applies: S. cerevisiae mec2-1 strain, at 50.0 µM, active compounds read high. In a few lines: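 Strain: mec2-1 (DNA repair/cell cycle alteration). Compound exposure, then growth measured; inhibition expressed relative to vehicle.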
Assay [3] is described as follows: NCI Yeast Anticancer Drug Screen. Data for the sgs1 mgt1 strain (AID 161).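 Note: 0% = growth of cultures given vehicle only.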 The following applies: S. cerevisiae sgs1 mgt1 strain, at 50.0 µM, active compounds read high. The method in brief:
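Mutant yeast exposed to compound; growth scored against vehicle-only wells.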

A short description of assay [4]: NCI Yeast Anticancer Drug Screen. Data for the cln2 rad14 strain (AID 165).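 Note: 0% = growth equal to vehicle treated cultures.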 The following applies: S. cerevisiae cln2 rad14 strain, at 50.0 µM, active compounds read high. The method in brief: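 Compounds are applied to the cln2 rad14 yeast strain, and growth is then compared with that of vehicle-treated cultures to give inhibition.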
The nature of assay [5]: NCI Yeast Anticancer Drug Screen. Data for the bub3 strain (AID 167). The following applies: S. cerevisiae bub3 mutant strain, at 50.0 µM, active compounds read high. The method in brief:
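Growth of a checkpoint-deficient yeast mutant is measured after compound exposure. Values represent inhibition relative to vehicle.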

Assay [6] can be described thus: NCI Yeast Anticancer Drug Screen. Data for the mlh1 rad18 strain (AID 175). The following applies: S. cerevisiae mlh1 rad18 strain growth inhibition; at 50.0 µM; active compounds read high. The method in brief: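 Read-out is yeast growth inhibition, calculated against vehicle-only controls. The compound was applied to a strain engineered with DNA damage repair alterations.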

This is part of a sample that, as a whole, favours compounds with a hit. Of some 79,000 tested, about 15% had one in any assay. A number with no mark means an inactive call. Calls of active or inactive are those of the source. Cut-off read from the data, not from the text of the source: active = growth inhibition above about 70%; inactive = the rest.

For the compound `C=CCN(C)C(=O)CCCCCCCC1C(CCCCCCCC)C2(Cl)C(Cl)=C(Cl)C1(Cl)C2(Cl)Cl` (configuration not stated), the growth inhibition in assay [1] is 30.7%; in assay [2] it was 4.35%; in assay [3] it was 8.6%; in assay [4] it was -20.5%; in assay [5], -1.5%; in assay [6] it was -8.35%.
In the case of `O=C(O)C(=Cc1cccc2ccc3ccccc3c12)C(=O)O`, the growth inhibition in assay [1] was -8.7%; in assay [2], -17.2%; in assay [3], -4.8%; in assay [4], -4.45%; in assay [5], -1.8%; in assay [6], -6.2%.
With `COC(=O)NC1C(C)OC(OC2C/C=C(/C)C3C=CC4C(OC5CC(OC6CCC(OC7CC(O)C(OC8CCC(O)C(C)O8)C(C)O7)C(C)O6)C(OC(C)=O)C(C)O5)C(C)CC(C)C4C3(C)/C(O)=C3/C(=O)OC4(CC(C=O)=CC(O)C4/C=C\2C)C3=O)CC1(C)[N+](=O)[O-]` (configuration not stated), the growth inhibition in assay [1] is 21.1%; in assay [2] it was 20.9%; in assay [3] it was 22.2%; in assay [4], 25.6%; in assay [5], 22.9%; in assay [6], -38%.
Regarding `Cc1nc2c(=O)[nH]c(=S)[nH]c2[nH]c1=O`, the growth inhibition in assay [1] is -15.2%; in assay [2], -28%; in assay [3], -2.1%; in assay [4], 12.5%; in assay [5], -1.3%; in assay [6] it was -1%.
Consider `CCOCCOCCOC12C(=O)C(Cl)=C(Cl)C(=O)C13C1CC2C(Cl)C13` (configuration not stated), for which the growth inhibition in assay [1] was 99.4% (active); in assay [2] it was 99.5% (active); in assay [3], 98.9% (active); in assay [4] it was 98% (active); in assay [5], 98.7% (active); in assay [6], 98.2% (active).
Regarding `CC(=O)OC1CC2CCC1(c1ccccc1)C2` (configuration not stated), the growth inhibition in assay [1] is 0.85%; in assay [2], -25.1%; in assay [3] it was 0.4%; in assay [4], 14.4%; in assay [5], -1.2%; in assay [6], 3.15%.
`CC(=O)Nc1ccc(NC(=O)c2ccccc2Cl)cc1`: the growth inhibition is -0.45% in assay [1]; -9.15% in assay [2]; 4.7% in assay [3]; -6.6% in assay [4]; 10.9% in assay [5]; -33.1% in assay [6].
Take `Nc1nnc2nc(CC(=O)Cc3ccccc3)c(CC(=O)Cc3ccccc3)nn12`: the growth inhibition was 0.3% in assay [1]; -5.55% in assay [2]; 11.2% in assay [3]; -17.9% in assay [4]; 10.7% in assay [5]; 9.35% in assay [6].
Take `CSc1ccc(C(=C=C=C(c2ccc(SC)s2)c2ccc(SC)s2)c2ccc(SC)s2)s1`: the growth inhibition was 38.7% in assay [1]; -19.8% in assay [2]; 2.85% in assay [3]; -24.2% in assay [4]; -31.9% in assay [5]; -2.1% in assay [6].
For `CCc1ccc2[nH]c(C(=O)O)cc2c1`, the growth inhibition in assay [1] is -15.4%; in assay [2], -18.4%; in assay [3], -1.75%; in assay [4], -11.8%; in assay [5] it was -21.6%; in assay [6], 4.45%.
Turning to `O=C(NCCO)c1ccc(Cl)cc1`, the growth inhibition in assay [1] was -23.6%; in assay [2], -26.3%; in assay [3] it was -30.6%; in assay [4], 19.1%; in assay [5] it was -32.4%; in assay [6], -44.5%.
Regarding `COc1cc(/C=C/C(=O)c2ccccc2O)cc(OC)c1OC`, the growth inhibition in assay [1] was -1%; in assay [2], -17.1%; in assay [3] it was 16.4%; in assay [4], -6.35%; in assay [5], -9.15%; in assay [6] it was 13.8%.
With `Cc1ccc2nc3c(C)cc(=O)cc-3sc2c1`, the growth inhibition in assay [1] is 41.1%; in assay [2], 34.6%; in assay [3], 36.5%; in assay [4], 44.9%; in assay [5], 74.5% (active); in assay [6], 43.6%.
Turning to `CN(C)CCNC(=O)c1ccc(C(=O)NCCN(C)C)c2c(C(=O)NCCN(C)C)ccc(C(=O)NCCN(C)C)c12`, the growth inhibition is 19.1% in assay [1]; 41.3% in assay [2]; 37.2% in assay [3]; 54.7% in assay [4]; 4.5% in assay [5]; 8.5% in assay [6].
Consider `CC1(C=O)CCCC2(C)[C@@H]1CCC13CC(CO)C(CC[C@H]12)C3` (some centres not stated), for which the growth inhibition in assay [1] was 19.4%; in assay [2], 5.7%; in assay [3], 10.8%; in assay [4], 16.6%; in assay [5], 14.1%; in assay [6], 18.6%.
Regarding `Oc1ccc(-c2ccc(O)cc2O)c(O)c1`, the growth inhibition is -1.45% in assay [1]; -20.9% in assay [2]; -1.85% in assay [3]; 7.45% in assay [4]; 0.35% in assay [5]; 14.2% in assay [6].
`O=S(=O)(O)c1ccc(N/N=C/c2ccccc2)cc1`: the growth inhibition is -9.45% in assay [1]; 12.7% in assay [2]; 12.1% in assay [3]; 5.3% in assay [4]; -10.2% in assay [5]; 14.3% in assay [6].
As to `CC(C(/C=N/NC(N)=S)=N/NC(N)=S)N1C(=O)c2ccccc2C1=O` (configuration not stated), the growth inhibition in assay [1] was 3.75%; in assay [2], -11.2%; in assay [3], -16.9%; in assay [4] it was -5.1%; in assay [5] it was 2.45%; in assay [6], 23.9%.
With `CSC(=NC(=O)c1c(Cl)cccc1Cl)SC`, the growth inhibition in assay [1] was 21.8%; in assay [2] it was 14.2%; in assay [3] it was 40.2%; in assay [4], 11.3%; in assay [5] it was 42.4%; in assay [6] it was 31.9%.
In the case of `CN(CCN(C)C(=O)CCOS(C)(=O)=O)C(=O)CCOS(C)(=O)=O`, the growth inhibition was -3.95% in assay [1]; -3.05% in assay [2]; -18.4% in assay [3]; 0% in assay [4]; -25.6% in assay [5]; -51.5% in assay [6].
For the compound `Cc1ccc(N2C(=O)CC3(CCCC3)C2=O)cc1Cl`, the growth inhibition was 14.6% in assay [1]; -2% in assay [2]; -6.05% in assay [3]; 5.95% in assay [4]; 5% in assay [5]; 21.6% in assay [6].
`CC12CCC(=O)C=C1CCC1C2CCC2(C)C1CCC2(O)C(=O)Cn1c(=O)cc[nH]c1=O` (configuration not stated): the growth inhibition in assay [1] is 10.3%; in assay [2] it was 4.65%; in assay [3], 1.5%; in assay [4] it was 14.7%; in assay [5], -2.7%; in assay [6], 11.5%.
With `CN1CC(C(N)=O)=CC(C(N)=O)C1` (configuration not stated), the growth inhibition in assay [1] is -5.25%; in assay [2] it was -9.2%; in assay [3], -8.15%; in assay [4], -0.6%; in assay [5], 9.25%; in assay [6], 7.5%.
As to `CN(C)c1ccc(/C=C(\C#N)c2ccccc2Br)cc1`, the growth inhibition in assay [1] is 0.15%; in assay [2] it was -10.5%; in assay [3], 15.7%; in assay [4], -28.2%; in assay [5], 29.6%; in assay [6], 3.95%.
Take `CCN(CC)CCOC(=O)c1ccc(N=C/C=C/C(C#N)=C/NOC)cc1`: the growth inhibition in assay [1] was 0.3%; in assay [2], 27.4%; in assay [3], 9.85%; in assay [4], 21.4%; in assay [5] it was 9.9%; in assay [6] it was 30.9%.
As for `Cc1onc(-c2c(F)cccc2Cl)c1-c1ncc(-c2ccc(Cl)cc2)o1`, the growth inhibition in assay [1] is 3.05%; in assay [2], 3.3%; in assay [3], 29.4%; in assay [4], 0.8%; in assay [5], 29.8%; in assay [6], 16.4%.
On to `O=C(Nc1cccc([N+](=O)[O-])c1)OCC#CCOC(=O)Nc1cccc([N+](=O)[O-])c1`, for which the growth inhibition was 3.8% in assay [1]; 7.5% in assay [2]; 13.7% in assay [3]; 11.8% in assay [4]; 9.95% in assay [5]; 16.1% in assay [6].
Turning to `CC1=CC(=O)/C(=C\c2ccc3c(c2)OCO3)C(C)(C)C1`, the growth inhibition was -23.1% in assay [1]; -8.45% in assay [2]; 4.5% in assay [3]; -19.4% in assay [4]; 52.3% in assay [5]; -1.5% in assay [6].
As to `NC(=O)C1C=CN(Cc2ccccc2)C=C1`, the growth inhibition in assay [1] is -5.2%; in assay [2], 7.45%; in assay [3], -0.65%; in assay [4], -12.8%; in assay [5], 23.4%; in assay [6], 7.3%.
As to `O=C1CSc2ccnc(=O)n21`, the growth inhibition was -0.1% in assay [1]; -10% in assay [2]; 16.7% in assay [3]; 11.1% in assay [4]; -9.8% in assay [5]; -8.1% in assay [6].
Turning to `c1ccc2cc(Nc3ccc(Nc4ccc5ccccc5c4)cc3)ccc2c1`, the growth inhibition is 0.25% in assay [1]; 4.4% in assay [2]; 12.3% in assay [3]; 14.7% in assay [4]; 27.2% in assay [5]; 2.6% in assay [6].
With `O=[N+]([O-])c1ccc(SC2OC(CO)C(O)C(O)C2O)c([N+](=O)[O-])c1` (configuration not stated), the growth inhibition in assay [1] was 2.05%; in assay [2], 29.4%; in assay [3], 3.95%; in assay [4], -14.2%; in assay [5] it was -5.35%; in assay [6] it was 20.8%.
On to `CC(C)NC(=O)OCc1c(COC(=O)NC(C)C)c(S(C)(=O)=O)n2c1CCC2`, for which the growth inhibition is 3.65% in assay [1]; -4.7% in assay [2]; -15.3% in assay [3]; 7.9% in assay [4]; -1.3% in assay [5]; 6.8% in assay [6].
As for `CC(Cl)C(=O)N(C)c1ccccc1` (configuration not stated), the growth inhibition in assay [1] was 3.6%; in assay [2] it was -14.8%; in assay [3], -2.9%; in assay [4], -16%; in assay [5] it was -14.8%; in assay [6], -14.1%.
On to `CCOC(=O)CCc1c[nH]c2ccccc12`, for which the growth inhibition in assay [1] is -12.3%; in assay [2] it was -17.1%; in assay [3] it was -9.9%; in assay [4] it was -9.85%; in assay [5], 0.2%; in assay [6], -3.5%.
`O=C1OC(c2ccccc2)N(C(=O)c2ccccc2)C1Cc1ccc(OCc2ccccc2)cc1` (configuration not stated): the growth inhibition in assay [1] was -30.5%; in assay [2], -6.4%; in assay [3] it was -5.65%; in assay [4], -13.7%; in assay [5] it was 0.95%; in assay [6], 5.75%.
`Brc1ccc(N=N/C(=N/Nc2ccccc2)c2ccc(/C=N/Nc3ccccc3)cc2)cc1`: the growth inhibition in assay [1] is 45.8%; in assay [2], 24.4%; in assay [3] it was 14.6%; in assay [4], 29.2%; in assay [5], 15%; in assay [6], 34.4%.
